# Screening results deposited in PubChem BioAssay by National Center for Advancing Translational Sciences (NCATS).
# Shown are actives, neighbours in structure and some others; about 18% of the full set was active somewhere.
# RORg inh = blocks mouse ROR gamma transcriptional activity | P51450 | Drosophila S2 Gal4-RORgamma UAS-luciferase reporter, 20 h | Potency, µM (highest dose often 53.6 µM), without a hit: at the highest dose activity change, negative = inhibition, hits mostly inhibitors | hit rate 5.4% among 310,000 | AID 2551; further: potency means the concentration at half of the fitted maximal effect; nearly all actives have a fitted effect of over 60% in size
# Target sequence (P51450 whole entry, looked up, the tested form may be a part): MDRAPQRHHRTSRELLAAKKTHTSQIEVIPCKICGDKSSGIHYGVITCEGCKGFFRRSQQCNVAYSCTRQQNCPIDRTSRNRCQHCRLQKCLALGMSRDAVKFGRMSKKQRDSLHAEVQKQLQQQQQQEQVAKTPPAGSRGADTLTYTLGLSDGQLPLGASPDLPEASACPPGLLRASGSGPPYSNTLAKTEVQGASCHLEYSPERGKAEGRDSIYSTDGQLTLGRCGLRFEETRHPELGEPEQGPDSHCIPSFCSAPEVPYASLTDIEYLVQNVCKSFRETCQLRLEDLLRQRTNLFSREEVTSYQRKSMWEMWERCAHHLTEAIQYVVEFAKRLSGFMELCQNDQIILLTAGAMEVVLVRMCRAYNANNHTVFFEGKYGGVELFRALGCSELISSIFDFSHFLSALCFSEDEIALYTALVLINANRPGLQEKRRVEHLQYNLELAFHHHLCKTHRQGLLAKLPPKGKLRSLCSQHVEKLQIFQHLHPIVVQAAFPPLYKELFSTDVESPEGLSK
#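 Luciferase reporter read in Schneider cells carrying Gal4-RORγ (mouse) and UAS-Photinus luciferase; cells given compound 1 h before 700 uM copper sulfate induction, then incubated 20 h at ambient temperature.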
# IL1B secr inh = blocks inflammasome-driven IL-1 beta release. THP-1 LPS/ATP IL-1B secretion, AlphaLISA, 16 h; active compounds read low. activity change, % at 57.5 µM. hit rate 4.7% among 360,000; in the data active means activity change below about -50%; inconclusive means mostly about -30% to -49%
#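 THP-1 cells pretreated 1 hr with compounds (up to 57.5 uM final), then stimulated with LPS (250 ng/mL final) plus ATP (1.25 mM final); secreted IL-1B measured by AlphaLISA after 16 hr, decreased signal indicating inhibition.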
# DT40 TDP1 CPT = growth inhibition of DT40 Tdp1-/-;hTDP1 cells with camptothecin (screen for TDP1 inhibitors). chicken DT40 Tdp1-/-;hTDP1 cells + 20 nM CPT, ATP luminescence, 48 h. Potency, µM (titrated, usually from 46.2 µM), for inactives: top-dose activity change, negative = growth inhibition, actives largely listed as inhibitors. hit rate 12% among 420,000. AID 686979; further: potency means the concentration at half of the fitted maximal effect; nearly all actives have a fitted effect of over 55% in size
#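 Chicken DT40 Tdp1-/- cells complemented with human TDP1, 400 cells/well, exposed to compounds plus 20 nM camptothecin for at least 48 h at 37 C; viability read as ATP content by CellTiter-Glo luminescence.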
# LDHA block = LDHA (human) enzyme inhibition | AID 1347041 | P00338 | activity change, % (values are at about 110 or 230 µM) | hit rate 0.15% among 480,000 | purified LDHA, NADH/diaphorase-resazurin fluorescence; active compounds read low; in the data active means activity change below about -30%; inconclusive means mostly about -25% to -30%;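 further: plate controls were DMSO wells for no effect and wells without enzyme for full effect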
#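 Resorufin fluorescence (ex540/em590), read at 0 and 20 min after diaphorase/resazurin addition, reports the NADH left after a 5 min room-temperature reaction of 2 nM human LDH5 with 0.06 mM NADH and 0.2 mM pyruvate.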
# TDP1 cell noCPT = qHTS for Inhibitors of human tyrosyl-DNA phosphodiesterase 1 (TDP1): qHTS in cells in absence of CPT. DT40 Tdp1-/- hTDP1 cells, no CPT, ATP luminescence, 48 h. Potency, µM (top dose mostly 46.2 µM), without a hit: at the top dose activity change, negative = growth inhibition, hits mostly inhibitors. hit rate 15% among 420,000. AID 686978, 2013; further: potency means the concentration at half of the fitted maximal effect; nearly all actives have a fitted effect of over 55% in size
#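 Growth kinetics read by CellTiter-Glo luminescence after ≥48 hr at 37 °C. Cells: DT40 Tdp1-/- stably carrying human TDP1, 400 per well, compound exposure in the absence of CPT (DMSO vehicle).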
# Gal4-VP16 FLuc = counter-screen for ROR gamma inhibitors: Gal4-VP16 reporter | Drosophila S2 Gal4-VP16 UAS-luciferase, luminescence, 20 h | Potency, µM (titrated, usually from 53.6 µM), inactives show top-dose activity, negative = inhibition, usual class: inhibitors | hit rate 3.5% among 310,000;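 further: Gal4-VP16 expression switched on by copper sulfate through the metallothionein promoter; potency means the concentration at half of the fitted maximal effect; nearly all actives have a fitted effect of over 50% in size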
# An asterisk follows results filed as active; ? = inconclusive; / = not tested or not shown. Unless noted, the call rests on the fitted dose curve; in most records, active means well fitted curve in the direction sought with a large enough effect; inconclusive means small, poorly fitted or top-dose-only effect, or another doubt; inactive means no such curve, though single readings can be large; an effect the other way counts as inactive or inconclusive. Unless noted, on the % scale 0 is the no-effect control and ±100 the full control effect.
SMILES,RORg inh,IL1B secr inh,DT40 TDP1 CPT,LDHA block,TDP1 cell noCPT,Gal4-VP16 FLuc
COc1ccccc1NC(=O)CCc1c[nH]c2ccccc12,/,/,/,13.9,/,/
CCc1nc2ccc(C(=O)Nc3cccc(NS(C)(=O)=O)c3)cn2c1N(C)CCCc1ccccc1,/,-17.5,?,1.7,?,/
C=CCN(C(=O)c1ccccc1)c1ccc(OC)cc1,-15.7%,3.1,12.6µM*,3.4,22.4µM*,3.0%
Cc1ccc(Nc2nc(-c3ccncc3)nc3ccccc23)cc1,-23.6%,/,10.1%,-2.7,?,-1.2%
COc1ccc(Cl)cc1S(=O)(=O)N1CCN=C1C,-21.5%,0.5,18.4µM*,2.4,?,3.6%
COc1ccc(/C(C)=N\NC(=O)CNC(=O)C(c2ccccc2)c2ccccc2)cc1OC,-16.6%,51.4,?,-6.5,-6.8%,?
CCOC(=O)C1CCC(CN(Cc2c(Cl)cccc2Cl)S(=O)(=O)c2ccc(Cl)cc2)CC1 (stereo unspecified),/,/,?,-0.9,20.6µM*,/
N#Cc1ccccc1C(=O)c1ccc(Br)cc1,/,/,/,1.1,/,/
N#Cc1cccc(CNC(=O)c2nccnc2N)c1,/,/,/,7.6,/,/
Cc1oc(-c2ccc(Cl)cc2)nc1CN1CCC(C(=O)N2CCN(Cc3ccccc3)CC2)CC1,-9.3%,-59.8*,?,-0.6,?,-3.1%
CC(NC(=O)c1ccccc1O)C(C)(C)C (stereo unspecified),/,/,/,-3.4,/,/
Cc1cccc(-c2nc3scc(CCNC(=O)c4ccc(Br)o4)n3n2)c1,/,/,?,-1.9,?,/
Cc1cc(C)cc(-n2c(SC(C)C(=O)NCc3ccc4c(c3)OCO4)nc3ccccc3c2=O)c1 (stereo unspecified),-4.9%,-14.3,13µM*,1.3,14.6µM*,?
CCCCNC(=O)C(C#N)c1nc2ccccc2nc1N1CCN(Cc2ccc3c(c2)OCO3)CC1 (stereo unspecified),/,0.0,-5.7%,-0.5,-7.5%,/
COc1ccc(S(=O)(=O)NNC(=O)C2Cc3c(ccc4ccccc34)O2)cc1 (stereo unspecified),?,21.6,16.4µM*,-4.2,20.6µM*,-20.2%
COc1cccc(CN2CCC(C(=O)N3CCN(Cc4ccc5c(c4)OCO5)CC3)CC2)c1,-0.8%,0.0,?,-33.1*,-45.2%,2.7%
CCOC(=O)/C=C/C(=O)OCC(=O)Nc1cccc(Br)c1,-6.2%,-62.3*,-19.2%,-7.7,?,-8.6%
COc1cc(Cl)c(NS(=O)(=O)c2cc(-c3cc(C)no3)ccc2OC)c(OC)c1,/,/,?,-7.5,?,/
CCn1cnc2c1c(=O)n(CC(=O)Nc1cccc(C(C)=O)c1)c(=O)n2Cc1ccccc1,/,/,/,-5.5,/,/
CCCCc1nc2sc3c(SCC(=O)NCc4ccco4)ncnc3c2c2c1CCC2,0.5%,17.0,12.6µM*,0.1,11.2µM*,-11.6%
CCC(=O)Nc1ccc(N2CCCCC2)cc1,?,-10.7,?,1.2,-7.3%,4.8%
Cc1cccc(C)c1NC(=O)CSc1nc2ccccc2c2nc(CCc3c(C)n[nH]c3C)nn12,/,/,-17.1%,-0.3,-29.3%,/
Cc1ccc(-c2nc(C#N)c(N3CCN(C)CC3)o2)cc1,/,/,/,-3.7,/,/
CCNC(=S)NNC(=O)c1ccccc1,/,/,/,-2.8,/,/
NC(=O)c1cccc(-c2ccnc3c2CC(C(=O)Nc2ccccc2)O3)c1 (stereo unspecified),/,-16.6,-14.6%,-6.2,-9.8%,/
SMILES,RORg inh,IL1B secr inh,DT40 TDP1 CPT,LDHA block,TDP1 cell noCPT,Gal4-VP16 FLuc
CC12CCC(=O)N1C(C(=O)Nc1nc3ccc(Cl)cc3s1)CS2 (stereo unspecified),/,-84.0*,3.6%,-5.7,?,/
COc1ccc(CCNC(=O)c2ccc3c(c2)N(Cc2c(F)cccc2Cl)C(=O)CS3)cc1OC,/,/,8.2µM*,-9.0,9.2µM*,/
Cc1[nH]c2ccccc2c1C(=O)C(C)Sc1nnnn1C1CCCCC1 (stereo unspecified),/,/,/,1.6,/,/
Cc1ccc(/C=N/NC(=O)c2nnn(-c3nonc3N)c2CN(C)c2ccccc2)s1,17.8µM*,-10.7,-22.9%,-0.1,-14.1%,?
CCOC(=O)c1c(-c2ccccc2)oc2ccc(NS(=O)(=O)c3ccccc3)cc12,/,/,?,-0.5,-29.3%,/
CCCCNC(=S)NNC(=O)CCn1nc(C)c(Br)c1C,0.631µM*,6.8,6.31µM*,-10.5,5.62µM*,2.82µM*
C=CCOc1nc2c(c(=O)n(Cc3ccc(Cl)c(Cl)c3)c(=O)n2C)n1C,/,15.1,16.4µM*,1.7,23.1µM*,/
Cc1ccccc1-c1nc(CN2CCC(C(=O)N3CCN(c4ccccn4)CC3)CC2)c(C)o1,-0.5%,-0.3,23.1µM*,-13.1,?,0.7%
COc1ccc(-c2nc3scc(CCNC(=O)c4cccc(Br)c4)n3n2)cc1,/,/,?,2.1,25.9µM*,/
C#CCSc1nc(=O)c2cccnc2n1-c1ccc(C)cc1,-9.4%,25.8,5.17µM*,-7.8,5.8µM*,-0.3%
COc1ccc(CNC(=O)Cn2c(=O)nc(-c3ccccc3F)c3cc(Cl)ccc32)cc1OC,/,/,-9.2%,-7.6,0.0%,/
CC(C)n1c(SCC(=O)Nc2nc3c(s2)CCCC3)nc2c1c(=O)n(C)c(=O)n2C,?,?,11.6µM*,3.4,2.91µM*,-5.2%
Cc1ccc(C(C)NS(=O)(=O)C2=Cc3ccccc3CC2)o1 (stereo unspecified),/,/,/,62.9,/,/
CCOc1ccc2oc(-c3ccccc3)c(C(=O)N(C)C)c2c1,0.8%,-0.3,?,1.9,18.4µM*,14.6%
COc1ccc(Nc2nc(Nc3ccccc3)c3nccnc3n2)cc1Cl,/,/,/,-9.7,/,/
CCN(CC)c1ccc(CN2CCC(C(=O)NCc3ccc(C)cc3)CC2)cc1,19.0%,-1.8,14.6µM*,-1.0,14.6µM*,0.0%
CNC(=O)c1ccc(CNC(=O)c2nccnc2N)cc1,/,/,/,-0.6,/,/
Cc1ccc2c(c1)N(S(=O)(=O)c1cc(-c3onc(C)c3C)ccc1C)CCO2,-14.6%,?,23.1µM*,-2.6,9.2µM*,-10.0%
O=C(NC1CCCC1)c1cc(-c2ccc(Cl)s2)nc2ccccc12,/,/,/,0.4,/,/
Cc1n[nH]c(C)c1CCc1nc2c3ccccc3nc(SCC(=O)Nc3ccc(F)cc3)n2n1,/,/,18.4µM*,-7.5,29.1µM*,/
Cc1ccc2c(c1)ncc[n+]2CC(=O)c1ccc(F)cc1,/,/,10µM*,/,10µM*,/
COc1ccc(NC2=Nc3cccc4cccc2c34)cc1,12.6µM*,-7.6,?,-4.1,25.9µM*,?
